Records with an inconclusive call do not appear. Calls of active or inactive are those of the source. Unless noted, calls come from the whole dose curve; as a rule, active = well fitted curve in the direction sought with a large enough effect in the repeat runs; inconclusive = weak or mixed curves; inactive = no such curve, though single readings can be large; an effect the other way counts as inactive or inconclusive.
Columns and labels:
[1] = molecular target: Estrogen receptor (Homo sapiens) (UniProt P03372); experiment: qHTS assay to identify small molecule antagonists of the estrogen receptor alpha (ER-alpha) signaling pathway using the BG1 cell line in the presence of 0.1 nM 17-beta-estradiol (AID 1259244); note: nearly all actives have a fitted effect of over 50% in size
Sequence of Estrogen receptor (Homo sapiens) (P03372 whole entry, looked up): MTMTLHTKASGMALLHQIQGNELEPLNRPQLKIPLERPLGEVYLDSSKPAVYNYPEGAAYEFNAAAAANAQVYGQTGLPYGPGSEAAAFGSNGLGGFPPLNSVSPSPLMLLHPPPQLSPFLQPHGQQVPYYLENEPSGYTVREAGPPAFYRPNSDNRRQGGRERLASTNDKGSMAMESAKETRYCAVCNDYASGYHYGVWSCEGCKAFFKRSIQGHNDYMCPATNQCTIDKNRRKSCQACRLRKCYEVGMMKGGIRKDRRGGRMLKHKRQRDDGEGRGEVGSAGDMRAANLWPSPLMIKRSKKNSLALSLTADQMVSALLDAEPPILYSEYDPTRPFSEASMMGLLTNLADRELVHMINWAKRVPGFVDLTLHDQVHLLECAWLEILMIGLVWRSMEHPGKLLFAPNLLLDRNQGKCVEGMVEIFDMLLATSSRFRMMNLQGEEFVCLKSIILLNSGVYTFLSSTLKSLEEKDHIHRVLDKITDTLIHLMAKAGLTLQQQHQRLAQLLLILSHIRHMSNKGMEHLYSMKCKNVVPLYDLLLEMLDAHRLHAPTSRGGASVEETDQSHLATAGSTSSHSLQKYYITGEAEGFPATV
Summary of the method: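 VM7Luc4E2; 4xERE-luciferase; 0.1 nM E2 final; 22 h co-incubation, 37C; ONE-Glo luminescence after 30 min at room temperature.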

[2] = qHTS assay to identify small molecule phospholipidosis (PLD) inducers (AID 1259344; active = well fitted curve in the direction sought with a large enough effect; an effect the other way counts as inactive or inconclusive)
Summary of the method: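 Quantitative HTS in HepG2: compound plus LipidTOX Red dye for 24 h, paraformaldehyde fixation with Hoechst 33342, widefield high-content imaging; amiodarone as positive and DMSO as negative control.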

[3] = qHTS assay to identify small molecule HDAC inhibitors (AID 1259364); note: potency is the fitted concentration of half-maximal effect;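 note: wild-type HCT-116 cells with endogenous class I/II HDAC activity; nearly all actives have a fitted effect of over 45% in size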
Summary of the method: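 Relative class I and II HDAC activity is taken from the luminogenic signal in HCT-116 cells, with compound exposure 2 hr and reagent development 30 min at room temperature.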

[4] = qHTS assay to identify small molecule HDAC inhibitors - cell viability counter screen (AID 1259365); note: series mostly up to about 92 µM; nearly all actives have a fitted effect of over 50% in size
Summary of the method: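 After overnight seeding at 1,500 cells per well, wild-type HCT-116 cultures took up compounds in DMSO for 2hr at 37 C. Viable cell content came from luminescence with CellTiter-Glo.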

[5] = qHTS assay to identify small molecule agonists of the sonic hedgehog signaling (Shh) pathway - cell viability counter screen (AID 1259366); note: nearly all actives have a fitted effect of over 50% in size
Summary of the method: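 Same-well cytotoxicity read. Gli1-Luc reporter 3T3 cells; compounds 24hr, 37C/5% CO2; CellTiter-Fluor fluorescence.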

[6] = qHTS assay to identify small molecule antagonists of the sonic hedgehog signaling (Shh) pathway - cell viability counter screen (AID 1259367); note: nearly all actives have a fitted effect of over 55% in size; note: potency is the fitted concentration of half-maximal effect
Summary of the method: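 Seed 3T3 Gli1-Luc cells at 2,000 per well; incubate 4 hr; add compound in DMSO, then conditioned medium; incubate at 37C with 5% CO2; add CellTiter-Fluor after 23 hr; read fluorescence 1 hr later.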

[7] = qHTS assay to identify small molecule agonists of the sonic hedgehog signaling (Shh) pathway (AID 1259368; calls by dose curve;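 note: NIH/3T3-derived 3T3Gli1-Luc cells carrying a stable Gli1-driven firefly luciferase reporter; series mostly up to about 92 µM; nearly all actives have a fitted effect of over 15% in size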)
Summary of the method: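 Mouse fibroblast (NIH/3T3) reporter cells with stably integrated Gli1-Luc were treated 24 hr with compound; firefly luciferase luminescence served as the read-out.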

[8] = qHTS assay to identify small molecule antagonists of the sonic hedgehog signaling (Shh) pathway (AID 1259369; calls by dose curve; note: nearly all actives have a fitted effect of over 45% in size; note: potency is the fitted concentration of half-maximal effect)
Summary of the method: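 Conditioned medium drives Shh signalling in 3T3Gli1-Luc cells; compounds in DMSO co-applied, 24hr at 37 C, then luciferase luminescence.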

[9] = molecular target: Estrogen receptor beta (Homo sapiens) (UniProt Q92731); experiment: qHTS assay to identify small molecule agonists of the estrogen receptor beta (ER-beta) signaling pathway (AID 1259377; active = well fitted activation curve with a large enough effect in the signal ratio in the repeat runs, not every such curve was filed as active; the % refers to the signal ratio)
Sequence of Estrogen receptor beta (Homo sapiens) (Q92731 whole entry, looked up): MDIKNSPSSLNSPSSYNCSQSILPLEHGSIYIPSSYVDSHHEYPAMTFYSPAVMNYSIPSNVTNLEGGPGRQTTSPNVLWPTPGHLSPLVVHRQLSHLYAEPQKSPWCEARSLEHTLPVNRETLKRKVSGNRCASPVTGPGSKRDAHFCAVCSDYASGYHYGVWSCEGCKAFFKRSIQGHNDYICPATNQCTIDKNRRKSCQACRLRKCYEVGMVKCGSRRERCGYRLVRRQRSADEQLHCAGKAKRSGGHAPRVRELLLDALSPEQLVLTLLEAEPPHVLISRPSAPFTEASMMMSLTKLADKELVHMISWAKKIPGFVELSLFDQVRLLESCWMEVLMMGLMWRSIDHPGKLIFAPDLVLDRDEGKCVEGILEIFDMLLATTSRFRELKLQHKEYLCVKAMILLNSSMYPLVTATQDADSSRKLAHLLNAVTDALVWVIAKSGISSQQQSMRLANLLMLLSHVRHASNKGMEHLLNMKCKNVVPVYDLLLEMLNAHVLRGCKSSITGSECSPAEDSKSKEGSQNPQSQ
Summary of the method: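 Read-out: beta-lactamase FRET fluorescence. Cell line: ER-beta-UAS-bla HEK293T in 2% charcoal-stripped FBS. Exposure: 16 hr at 37C. Substrate step: 2 h at room temperature.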

[10] = molecular target: Estrogen receptor beta (Homo sapiens) (UniProt Q92731); experiment: qHTS assay to identify small molecule antagonists of the estrogen receptor beta (ER-beta) signaling pathway (AID 1259378; active = well fitted inhibition curve with a large enough effect in the signal ratio in the repeat runs, not every such curve was filed as active; the % refers to the signal ratio; note: potency is the fitted concentration of half-maximal effect)
Summary of the method: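 ER-beta-UAS-bla HEK293T cells in 2% charcoal-stripped FBS medium treated with compound plus 1nM final 17-beta-estradiol for 16 hr at 37C. Beta-lactamase reporter read by FRET substrate fluorescence after 2 hours at room temperature.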

[11] = qHTS assay to identify small molecule agonists of the androgen receptor (AR) signaling pathway in the presence of an antagonist - cell viability counter screen (AID 1259379); note: nearly all actives have a fitted effect of over 25% in size; note: potency is the fitted concentration of half-maximal effect
Summary of the method: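 A CellTiter-Fluor read-out measured viability of MDA-kb2 reporter cells (MMTV promoter with AR and GR response elements). Treatment: nilutamide 3.0uM final with compounds at 15 concentrations, 16 hr, 37C, 0% CO2.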

[12] = qHTS assay to identify small molecule agonists of the estrogen receptor beta (ER-beta) signaling pathway - cell viability counter screen (AID 1259380); note: nearly all actives have a fitted effect of over 30% in size; note: potency is the fitted concentration of half-maximal effect
Summary of the method: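 Cells used were ER-beta-UAS-bla HEK293T in medium with 2% charcoal-stripped FBS. They were treated for 16 hr at 37C. Viability came from CellTiter-Glo luminescence.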

[13] = molecular target: Androgen receptor (Homo sapiens) (UniProt P10275); experiment: qHTS assay to identify small molecule agonists of the androgen receptor (AR) signaling pathway in the presence of an antagonist (AID 1259381; calls by dose curve; note: nearly all actives have a fitted effect of over 15% in size; note: potency is the fitted concentration of half-maximal effect)
Sequence of Androgen receptor (Homo sapiens) (P10275 whole entry, looked up): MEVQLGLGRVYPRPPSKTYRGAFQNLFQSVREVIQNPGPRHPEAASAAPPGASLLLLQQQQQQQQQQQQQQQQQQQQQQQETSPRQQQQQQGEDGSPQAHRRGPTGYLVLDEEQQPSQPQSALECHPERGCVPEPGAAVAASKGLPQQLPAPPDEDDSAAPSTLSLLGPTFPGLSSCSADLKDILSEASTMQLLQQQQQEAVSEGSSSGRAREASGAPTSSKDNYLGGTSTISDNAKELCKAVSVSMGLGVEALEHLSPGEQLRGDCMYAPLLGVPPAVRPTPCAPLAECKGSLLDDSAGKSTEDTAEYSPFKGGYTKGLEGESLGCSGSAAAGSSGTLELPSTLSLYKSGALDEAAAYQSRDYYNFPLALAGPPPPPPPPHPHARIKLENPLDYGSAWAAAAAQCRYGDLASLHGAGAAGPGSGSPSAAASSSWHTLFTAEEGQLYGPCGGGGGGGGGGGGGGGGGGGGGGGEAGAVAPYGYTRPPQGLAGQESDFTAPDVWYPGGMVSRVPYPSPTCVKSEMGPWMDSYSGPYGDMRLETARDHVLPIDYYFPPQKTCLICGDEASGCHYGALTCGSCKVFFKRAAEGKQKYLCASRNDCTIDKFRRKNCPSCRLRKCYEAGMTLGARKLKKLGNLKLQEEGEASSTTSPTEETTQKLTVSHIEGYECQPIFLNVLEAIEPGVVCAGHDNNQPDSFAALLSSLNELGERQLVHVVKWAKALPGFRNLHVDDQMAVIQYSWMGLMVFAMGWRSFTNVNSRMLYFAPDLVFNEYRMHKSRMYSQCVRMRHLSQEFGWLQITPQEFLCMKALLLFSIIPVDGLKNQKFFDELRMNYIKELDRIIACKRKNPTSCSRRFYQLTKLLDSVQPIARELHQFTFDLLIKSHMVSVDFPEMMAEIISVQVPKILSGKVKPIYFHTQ
Summary of the method: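 Using human MDA-kb2 cells with an MMTV promoter–luciferase construct (AR and GR response elements), agonist activity is scored under 3.0uM nilutamide (final) co-treatment; 16hr incubation, 37C, luminescence readout via ONE-Glo.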

[14] = qHTS assay to identify small molecule antagonists of the estrogen receptor beta (ER-beta) signaling pathway - cell viability counter screen (AID 1259382); note: nearly all actives have a fitted effect of over 55% in size; note: potency is the fitted concentration of half-maximal effect
Summary of the method: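 Agonist-stimulated (1nM E2) ER-beta-UAS-bla HEK293T cells are incubated with library compounds for 16 hr at 37C. Cell viability is then assessed in the reporter-assay wells by adding CellTiter-Glo and reading luminescence after 30 min.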

[15] = molecular target: Estrogen receptor (Homo sapiens) (UniProt P03372); experiment: qHTS assay to identify small molecule agonists of the estrogen receptor alpha (ER-alpha) signaling pathway in the presence of an antagonist (AID 1259383; calls by dose curve; note: top concentration of the series differs between compounds; nearly all actives have a fitted effect of over 15% in size)
Summary of the method: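 Using VM7Luc4E2 cells seeded 24hr before treatment, antagonist ICI-182,780 (10.0nM final) was added, followed by compounds at 15 concentrations. Plates incubated 22hr; ONE-Glo luminescence quantified reporter activity.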

[16] = molecular target: Thyrotropin receptor (Homo sapiens) (UniProt P16473); experiment: qHTS assay to identify small molecule antagonists of the thyroid stimulating hormone receptor (TSHR) signaling pathway (AID 1259385; calls by dose curve; note: nearly all actives have a fitted effect of over 20% in size; note: potency is the fitted concentration of half-maximal effect)
Sequence of Thyrotropin receptor (Homo sapiens) (P16473 whole entry, looked up): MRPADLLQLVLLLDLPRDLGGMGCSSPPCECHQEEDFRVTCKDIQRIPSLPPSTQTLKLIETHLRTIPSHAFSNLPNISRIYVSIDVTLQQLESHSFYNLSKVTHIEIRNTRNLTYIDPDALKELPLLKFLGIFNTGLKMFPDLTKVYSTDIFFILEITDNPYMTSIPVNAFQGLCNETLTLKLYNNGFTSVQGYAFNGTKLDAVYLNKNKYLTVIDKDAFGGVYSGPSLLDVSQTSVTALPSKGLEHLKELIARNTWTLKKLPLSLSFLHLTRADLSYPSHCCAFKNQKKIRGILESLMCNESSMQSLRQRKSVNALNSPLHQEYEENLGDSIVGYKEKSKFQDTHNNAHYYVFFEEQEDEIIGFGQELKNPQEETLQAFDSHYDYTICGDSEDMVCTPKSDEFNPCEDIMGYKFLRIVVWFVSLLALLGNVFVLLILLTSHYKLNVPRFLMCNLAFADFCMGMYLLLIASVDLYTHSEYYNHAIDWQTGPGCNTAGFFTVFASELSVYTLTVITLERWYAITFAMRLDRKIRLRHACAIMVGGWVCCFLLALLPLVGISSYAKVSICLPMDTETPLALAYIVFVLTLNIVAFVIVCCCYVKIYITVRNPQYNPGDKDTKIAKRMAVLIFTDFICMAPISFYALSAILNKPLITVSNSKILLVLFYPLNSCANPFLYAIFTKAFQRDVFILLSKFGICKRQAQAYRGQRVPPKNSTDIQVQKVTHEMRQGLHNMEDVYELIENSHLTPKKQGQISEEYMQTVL
Summary of the method: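 TSHR-HEK293 cells (800/well) plated 18 h, then compounds with Ro20-1724 and TSH at 1.5 ng/mL final, 30 min at room temperature. cAMP quantified by HTRF (cAMP-d2/anti-cAMP-cryptate, 1 h); 15 concentrations in triplicate.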

[17] = qHTS assay to identify small molecule agonists of the estrogen receptor alpha (ER-alpha) signaling pathway in the presence of an antagonist - cell viability counter screen (AID 1259386);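 note: cells exposed to compounds for 22 h at 37 °C before the viability read; nearly all actives have a fitted effect of over 30% in size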; note: potency is the fitted concentration of half-maximal effect
Summary of the method: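 ICI-182,780 at 10.0nM final accompanies the compound titration (15 concentrations, 22hr, 37C) on VM7Luc4E2 cells. The CellTiter-Fluor fluorescence readout runs in the same wells as the luciferase assay.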

[18] = molecular target: Progesterone receptor (Homo sapiens) (UniProt P06401); experiment: qHTS assay to identify small molecule agonists of the progesterone receptor (PR) signaling pathway (AID 1346784; calls by dose curve; note: nearly all actives have a fitted effect of over 30% in size)
Sequence of Progesterone receptor (Homo sapiens) (P06401 whole entry, looked up): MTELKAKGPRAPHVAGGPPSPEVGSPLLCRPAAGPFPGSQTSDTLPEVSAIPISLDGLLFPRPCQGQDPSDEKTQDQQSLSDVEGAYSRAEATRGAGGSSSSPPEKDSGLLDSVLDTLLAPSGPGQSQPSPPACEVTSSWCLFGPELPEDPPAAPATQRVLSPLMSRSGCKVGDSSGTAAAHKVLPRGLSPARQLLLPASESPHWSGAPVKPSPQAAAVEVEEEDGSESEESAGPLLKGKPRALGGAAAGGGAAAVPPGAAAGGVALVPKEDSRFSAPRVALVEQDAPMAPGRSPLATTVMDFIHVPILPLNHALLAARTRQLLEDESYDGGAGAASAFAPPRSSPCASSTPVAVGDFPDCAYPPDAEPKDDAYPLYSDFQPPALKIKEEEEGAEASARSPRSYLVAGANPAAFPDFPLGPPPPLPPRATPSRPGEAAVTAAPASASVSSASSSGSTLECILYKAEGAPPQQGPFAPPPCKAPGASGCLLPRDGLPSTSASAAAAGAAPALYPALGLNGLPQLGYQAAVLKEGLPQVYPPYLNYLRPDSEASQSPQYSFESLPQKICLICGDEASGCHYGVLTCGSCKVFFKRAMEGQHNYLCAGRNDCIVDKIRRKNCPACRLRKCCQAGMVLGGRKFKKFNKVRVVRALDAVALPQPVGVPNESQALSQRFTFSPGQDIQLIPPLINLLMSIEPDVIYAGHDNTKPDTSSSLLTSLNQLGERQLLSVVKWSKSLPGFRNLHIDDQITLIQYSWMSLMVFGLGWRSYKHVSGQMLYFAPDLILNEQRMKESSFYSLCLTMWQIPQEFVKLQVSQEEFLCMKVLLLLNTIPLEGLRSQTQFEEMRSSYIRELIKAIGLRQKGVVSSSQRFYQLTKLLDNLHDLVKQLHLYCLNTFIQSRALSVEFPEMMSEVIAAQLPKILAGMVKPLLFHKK
Summary of the method: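 Compounds were tested for PR agonism in HEK 293T cells bearing a beta-lactamase gene under UAS control. Treatment lasted 16 hr at 37C; signal came from fluorescence of a FRET substrate.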

[19] = molecular target: Progesterone receptor (Homo sapiens) (UniProt P06401); experiment: qHTS assay to identify small molecule antagonists of the progesterone receptor (PR) signaling pathway (AID 1346795; active = well fitted inhibition curve with a large enough effect in the signal ratio in the repeat runs, not every such curve was filed as active; the % refers to the signal ratio)
Summary of the method: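 In HEK293T cells bearing the PR-UAS-bla reporter, compound effects on promegestone-driven (1 nM) beta-lactamase expression are assessed after 16 hr using a fluorescent FRET substrate incubated 2 hr at room temperature.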

[20] = qHTS assay to identify small molecule agonists or antagonists of the thyroid stimulating hormone receptor (TSHR) signaling pathway - wild type cell line counter screen (AID 1259384; calls by dose curve)
Summary of the method: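 Wild-type Hek293 cells, 800/well, 18 h at 37C, then compound with Ro20-1724 for 30 min RT. cAMP by HTRF (cAMP-d2/anti-cAMP cryptate), 1 h RT, fluorescence read. 15 concentrations, triplicates.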
% is set by controls: 0 for no effect and ±100 for the full control effect.

CC(=O)N(O)CCCCCNC(=O)CCC(=O)N(O)CCCCCNC(=O)CCC(=O)N(O)CCCCCN
inactive: Potency [1] | Potency [2] | Potency [3] | outcome [4] | Potency [5] | Potency [6] | outcome [7] | Potency [8] | Potency [9] | Potency [10] | Potency [11] | Potency [12] | Potency [13] | Potency [14] | Potency [15] | Potency [16] | Potency [17] | outcome [18] | Potency [19]

CC(C(=O)O)c1ccc(-c2ccccc2)c(F)c1 (stereo not drawn)
active: Potency [3] 43.3 µM
inactive: Potency [1] | Potency [2] | outcome [4] | Potency [5] | Potency [6] | Potency [8] | Potency [10] | Potency [11] | Potency [12] | Potency [14] | Potency [15] | Potency [17]

CCN(CC)CCOC(=O)C1(c2ccccc2)CCCC1
inactive: Potency [1] | Potency [2] | Potency [3] | outcome [4] | Potency [5] | Potency [6] | outcome [7] | Potency [8] | Potency [9] | Potency [10] | Potency [11] | Potency [12] | Potency [13] | Potency [14] | Potency [15] | Potency [16] | Potency [17] | outcome [18] | Potency [19]

Nc1nc(N)c2nc(CNc3ccc(C(=O)N[C@@H](CCC(=O)O)C(=O)O)cc3)cnc2n1
inactive: Potency [1] | Potency [2] | Potency [3] | outcome [4] | Potency [6] | Potency [8] | Potency [10] | Potency [11] | Potency [12] | Potency [14] | Potency [15] | Potency [20] | Potency [16] | Potency [17] | outcome [18]

CCN(CC)CCc1nc(-c2ccccc2)no1
inactive: Potency [1] | Potency [2] | Potency [3] | Potency [5] | outcome [7] | Potency [8] | Potency [9] | Potency [10] | Potency [11] | Potency [12] | Potency [14] | Potency [15] | Potency [20] | Potency [16] | Potency [17] | outcome [18]

CCOc1cc(OCC)c(C(=O)CCC(=O)O)cc1OCC
inactive: Potency [1] | Potency [2] | outcome [4] | Potency [5] | outcome [7] | Potency [8] | Potency [9] | Potency [10] | Potency [11] | Potency [14] | Potency [15] | Potency [17] | outcome [18] | Potency [19]

CC(C(=O)O)c1ccc(C(=O)c2ccccc2)s1 (stereo not drawn)
inactive: Potency [1] | Potency [2] | outcome [4] | Potency [5] | Potency [6] | outcome [7] | Potency [8] | Potency [11] | Potency [12] | Potency [14] | Potency [17] | outcome [18] | Potency [19]

CN(C)CCCOc1nn(Cc2ccccc2)c2ccccc12
inactive: Potency [1] | Potency [2] | Potency [3] | outcome [4] | Potency [6] | outcome [7] | Potency [8] | Potency [10] | Potency [11] | Potency [14] | Potency [15] | Potency [20] | Potency [16] | Potency [17]

CN(C)CC[C@@H](c1ccc(Br)cc1)c1ccccn1
inactive: Potency [1] | Potency [2] | Potency [3] | outcome [4] | Potency [5] | Potency [6] | outcome [7] | Potency [8] | Potency [11] | Potency [14] | Potency [15] | Potency [17] | outcome [18] | Potency [19]

NC(N)=NN=C(/C=C/c1ccc([N+](=O)[O-])o1)/C=C/c1ccc([N+](=O)[O-])o1
active: Potency [6] 2.37 µM | Potency [8] 2.98 µM | Potency [11] 8.41 µM | Potency [12] 10.6 µM | Potency [14] 23.7 µM | Potency [17] 9.44 µM
inactive: Potency [1] | Potency [2] | Potency [3] | Potency [13] | Potency [15] | Potency [20]

Nc1ccc(C(=O)Nc2ccccc2N)cc1
active: Potency [12] 0.841 µM | Potency [13] 5.96 µM
inactive: Potency [1] | Potency [2] | outcome [4] | Potency [5] | Potency [6] | outcome [7] | Potency [8] | Potency [11] | Potency [15] | Potency [20] | Potency [16] | Potency [17]

NC1CCN(c2nc3c(cc2F)c(=O)c(C(=O)O)cn3-c2ccc(F)cc2F)C1 (stereo not drawn)
inactive: Potency [1] | Potency [2] | Potency [3] | Potency [5] | Potency [6] | outcome [7] | Potency [8] | Potency [11] | Potency [12] | Potency [14] | Potency [15] | Potency [20] | Potency [16] | Potency [17]

CC(=O)O[C@H]1C[C@@H]2CC[C@@H]3[C@H](CC[C@@]4(C)[C@H]3C[C@H]([N+]3(C)CCCCC3)[C@@H]4OC(C)=O)[C@@]2(C)C[C@@H]1N1CCCCC1
inactive: Potency [1] | Potency [2] | Potency [3] | outcome [4] | Potency [5] | Potency [6] | outcome [7] | Potency [8] | Potency [11] | Potency [12] | Potency [14] | Potency [15] | Potency [20] | Potency [16] | Potency [17]

CC(=O)O[C@@H]1C(=O)O[C@@H]2[C@H]1OC(=O)[C@@H]2OC(C)=O
inactive: Potency [1] | PLD induction [2] 0.969% [at 7.66 µM] | Potency [3] | outcome [4] | Potency [5] | Potency [6] | outcome [7] | Potency [8] | Potency [9] | Potency [10] | Potency [11] | Potency [12] | Potency [14] | Potency [15] | Potency [20] | Potency [16] | Potency [17] | outcome [18]

Cn1c(=O)c2c(ncn2CC(O)CO)n(C)c1=O (stereo not drawn)
inactive: Potency [1] | Potency [2] | Potency [3] | outcome [4] | Potency [5] | Potency [6] | outcome [7] | Potency [8] | Potency [9] | Potency [11] | Potency [14] | Potency [15] | Potency [20] | Potency [16] | Potency [17] | outcome [18] | Potency [19]

O=C(Nc1ccccc1)OCC(CN1CCCCC1)OC(=O)Nc1ccccc1 (stereo not drawn)
active: Potency [10] 26.6 µM | Potency [16] 18.8 µM
inactive: Potency [1] | Potency [2] | Potency [3] | outcome [4] | Potency [6] | outcome [7] | Potency [9] | Potency [11] | Potency [15] | Potency [20] | Potency [17] | outcome [18]

OC(CCN1CCCCC1)(c1ccccc1)C1CCCCC1 (stereo not drawn)
active: Potency [8] 8.41 µM
inactive: Potency [1] | Potency [2] | Potency [3] | outcome [4] | Potency [5] | Potency [6] | outcome [7] | Potency [9] | Potency [10] | Potency [11] | Potency [12] | Potency [14] | Potency [15] | Potency [20] | Potency [17] | Potency [19]

Reference: PubChem BioAssay (Tox21)
